Bioassay records: PubChem BioAssay, National Center for Advancing Translational Sciences (NCATS)
Compounds with a hit are over-represented: about 4.7% of the library has one in this group of screens.
TRHR agonist: TRH receptor (human) agonism | P34981 | TRHR cells, calcium flux fluo-8, FDSS agonist mode | activation, % at 2 µM | hit rate 0.18% among 360,000 | AID 493084
Target sequence (P34981 whole entry, looked up): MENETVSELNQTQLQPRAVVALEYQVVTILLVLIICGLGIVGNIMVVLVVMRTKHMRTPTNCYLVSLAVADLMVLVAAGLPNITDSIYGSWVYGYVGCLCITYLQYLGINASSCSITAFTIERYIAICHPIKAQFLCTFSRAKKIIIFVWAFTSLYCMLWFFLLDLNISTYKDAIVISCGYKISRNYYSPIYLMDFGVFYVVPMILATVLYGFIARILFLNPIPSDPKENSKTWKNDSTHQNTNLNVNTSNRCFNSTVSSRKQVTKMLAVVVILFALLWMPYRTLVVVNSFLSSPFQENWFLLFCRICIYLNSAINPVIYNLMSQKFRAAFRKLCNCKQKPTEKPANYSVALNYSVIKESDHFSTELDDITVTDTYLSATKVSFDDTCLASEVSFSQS
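In this calcium-flux screen, cells bearing human TRHR are dye-loaded with fluo-8, baselined for 10 cycles, then exposed to library compounds; positive kinetic calcium responses during the agonist phase mark hits, with TRH as control.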
D1 PAM: human D1 dopamine receptor positive modulation; potentiation, % at 10 µM; P21728; AID 504651; HEK293 TREx D1 cells, calcium flux, dopamine EC20 potentiation; hit rate 0.036% among 360,000; in the data active = potentiation above about 30%
D1 ag: agonists of human D1 dopamine receptor; activation, % at 2 µM; HEK293 T-REx D1 cells, calcium flux, agonist mode; AID 504660; P21728; hit rate 1% among 360,000
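Inducible HEK293 T-REx D1 cells, force-coupled to calcium signalling, were plated at 4000 cells/well with tetracycline and held overnight at 30 C. After no-wash calcium dye loading, compound-evoked calcium rise over 180 s flagged agonists.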
D1 antagonist: blocks dopamine activation of the human D1 receptor; P21728; HEK293 TREx D1 cells, calcium flux, dopamine EC80; active compounds read low; activity change, negative = inhibition, % at 10 µM; hit rate 3.2% among 360,000; AID 504652; in the data active = activity change below about -30%
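Using tetracycline-induced force-coupled D1 Hek293 cells and a calcium dye, signals were followed for 180 s after compound, then for 180 s after EC80 dopamine, to detect inhibitors.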
TRHR enhancer: TRH receptor (human) allosteric enhancement; TRHR cells, fluo-8 calcium fluorescence, EC20 TRH enhancement; hit rate 0.66% among 360,000; P34981; enhancement, % at 2 µM; in the data active = enhancement above about 30%
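TRHR-expressing cells loaded with fluo-8 calcium dye were read kinetically (ex 480/em 530) during compound addition, then stimulated with an EC20 of TRH (10 nM final). Enhancement of the Gq-mediated intracellular calcium response was scored.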
Of the large screens only hits and unclear results are named; the others gave an inactive call. Rule as the data show it, unless noted: active = activation above about 30%; inactive = the rest.

COc1ccc(NC(=O)CN(C)C(=O)COc2ccccc2Cc2ccccc2)cc1	none
CN(C)c1ccc2c(c1)OC(N)=C(C#N)C2c1cccc(F)c1 (centres undefined)	D1 ag 75.5
O=C(CNC(=O)c1ccc(Br)o1)NNC(=O)c1ccc(Br)cc1	none
COc1cc(OC)cc(C(=O)NC(=S)N2CCCCCC2)c1	none
O=C(CCc1c[nH]c2ccccc12)N=Nc1c(O)[nH]c2ccccc12	D1 antagonist -44
Cc1oc2ncn(CC(C)C)c(=O)c2c1C(=O)NCc1cccc(Cl)c1	none
COc1ccc(-c2nc3c(C#N)c[nH]n3c2NC2CCCC2)c(OC)c1	none
Cc1ccc(CNS(=O)(=O)c2ccc3c(c2)NC(=O)CS3)cc1	D1 antagonist -33.6
Cn1cc(C(=O)NCCc2ccccc2)c(=O)c2cc(S(=O)(=O)N3CCCCCC3)ccc21	none
CCn1c(=O)cc(SCC(=O)NCCc2cccc(C)c2)c2ccccc21	none
O=C(CSc1ccc(F)cc1)NC12CC3CC(CC(C3)C1)C2	none
Cc1ccc(-c2oc3ccccc3c(=O)c2O)cc1	D1 ag 30
Cc1ccc(C)c(-n2c(-c3ccc(Br)cc3)csc2=NC(=O)c2ccccc2F)c1	D1 antagonist -42.0
CCN1CCN(c2ccc(S(=O)(=O)N3CCCCC3)cc2NC(=O)Cc2ccc(OC)cc2)CC1	D1 ag 44, D1 antagonist -31
Cc1ccc(S(=O)(=O)NCCc2cn3ccsc3n2)cc1	D1 antagonist -72.6
Cc1ccc(CNC(=O)c2cnc(N3CCCC3)nc2C)cc1	none
Cc1ccc(C)c(N2CCN(C(=O)Cn3cnc4nc5c(cc4c3=O)CCCC5)CC2)c1	none
COc1cc(C(=O)N/N=C(\c2ccccc2)c2ccccn2)cc(OC)c1OC	none
COc1cc(OC)c(C2CC(=O)N3CN(C)CSC3=C2C#N)cc1OC (centres undefined)	D1 antagonist -38
Cc1cccc(N2CCN(C(=O)C3CCN(S(=O)(=O)Cc4ccccc4)CC3)CC2)c1C	none
CCOC(=O)C1(CCc2ccccc2)CCN(Cc2ccc(O)cc2)CC1	D1 antagonist -86
O=[N+]([O-])c1ccc(N/N=C/c2sc(N3CCOCC3)nc2-c2ccccc2)c(S(=O)(=O)Nc2ccccc2Cl)c1	D1 ag 79, D1 antagonist -34
O=C(CCCN1C(=O)S/C(=C\C=C\c2ccccc2)C1=O)Nc1ccc(O)cc1	D1 antagonist -31
CCC1(c2ccc(F)cc2)NC(=O)N(CC(=O)N2CCc3ccccc32)C1=O (centres undefined)	D1 ag 58 (no result: D1 PAM)
Cc1ccc(OCC(=O)Nc2ccc3nc(SCC(=O)N4CCCC4)sc3c2)cc1	none
O=c1oc2cc(O)ccc2cc1-c1nc2c(s1)CCc1ccccc1-2	TRHR agonist 199, D1 ag 283
CCOC(=O)c1c(NC(=O)c2cc(=O)c3cc(C)cc(C)c3o2)sc(C)c1C	none
CC1CCCC(NC(=O)COC(=O)c2ccccc2Sc2ccccc2C#N)C1C (centres undefined)	TRHR enhancer 30.2
CCOC(=O)C1=C(C)NC(C)=C(C(=O)OCC)C1C(=O)OCC(=O)N(C)C1CCS(=O)(=O)C1 (centres undefined)	D1 antagonist -35.9
Cc1ccc(Cl)cc1NC(=O)COC(=O)CC(C)(C)CC1=NS(=O)(=O)c2ccccc2N1	none
CNc1cnn(-c2ccccc2)c(=O)c1Cl	D1 antagonist -70.6
O=C(NC(=S)N1CCCCC1)c1cccnc1	D1 antagonist -34
Nc1ccc(S(=O)(=O)N2CCOCCOCCOCCOCCOCC2)cc1	none
CN1C(=O)c2ccccc2Sc2ccc(NC(=O)N3CCN(c4ccccc4)CC3)cc21	none
Cc1cccc(-n2nc3c(c2NC(=O)c2ccco2)CS(=O)(=O)C3)c1C	D1 antagonist -41
COc1cc(NC(=O)c2noc3c2CC(C)CC3)c(OC)cc1Cl (centres undefined)	none
Cc1ccccc1C(=O)Nc1c(C(=O)N(CCN(C)C)Cc2ccco2)oc2ccccc12	none
Cc1ccsc1C(=O)N1CC=C(c2ccccc2)CC1	D1 antagonist -31
O=C(COc1ccc(Cl)cc1Cl)Nc1ccc(C(=O)OC2CCCCC2)cc1	none
Cc1ccc(-c2ccc(SCC(=O)NCC3CCCO3)nn2)cc1 (centres undefined)	D1 antagonist -34
CCN1/C(=C/C(C)=O)Sc2ccc(OC)cc21	none
COc1ccc(OCC(=O)Nc2ccc(S(=O)(=O)N3CCOCC3)cc2)cc1	none
COc1cc(C)nc(N(C)C(C)=O)n1	D1 antagonist -34
CCCOc1ccc(OCCCCNC(C)CC)cc1 (centres undefined)	D1 antagonist -54
NNC(=O)c1sccc1OCc1ccc(Cl)cc1Cl	D1 antagonist -31.9
Cc1ccccc1Cn1ccc(NC(=O)CCSc2nc(-c3ccco3)cc(C(F)(F)F)n2)n1	none
CC(C)(C)NC(=O)NC(=O)COC(=O)c1cccc(OC(F)F)c1	D1 antagonist -31.1
Cc1ccc(Nc2nnc(-c3ccc(C)c(S(=O)(=O)N4CCN(C)CC4)c3)c3ccccc23)cc1	none
Cc1ccc2sc(N(Cc3cccnc3)C(=O)CCOc3ccccc3)nc2c1C	none (no result: D1 antagonist)
COc1ccccc1CN1CCN(C2CCN(C(=O)NC(C)C)CC2)C(=O)C1=O	none
CC(=O)Nc1ccc(S(=O)(=O)Nc2cccc(-c3ccc(N4CCCCCC4)nn3)c2)cc1	none
COc1ccc(Cl)cc1NC(=O)CCS(=O)(=O)c1nc(-c2cccs2)cc(C(F)(F)F)n1	D1 antagonist -35
CCC(C)NCCCOc1ccc([N+](=O)[O-])cc1 (centres undefined)	none
COc1ccc2[nH]cc(C(O)CN3CCN(c4ccccc4F)CC3)c2c1 (centres undefined)	D1 antagonist -61.6
CC(C)(C)c1ccc(-n2ncc3c2CCCC3NC(=O)CN2CCOC2=O)cc1 (centres undefined)	D1 antagonist -42.0
O=C(N/N=C/c1ccc(-c2ccccc2[N+](=O)[O-])o1)c1cncc(Br)c1	none
Cc1cccc(-c2nn3c(=O)cc(CN4CCN(S(=O)(=O)c5ccc(Cl)cc5)CC4)nc3s2)c1	none
Cc1ccccc1Cn1c(=O)n(-c2ccc(Cl)cc2)c(=O)c2c3c(sc21)CCCC3	none
Cc1c([C@H]2[C@@H](CC#N)C2(C)C)c2ccccc2n1C	none
O=C(NCCCN1CCN(c2ccccc2)CC1)c1nnc(Cc2c(F)cccc2Cl)o1	none
Cc1cc(C)nc(N/N=C/C2=C(N3CCOCC3)C(=C/c3ccccc3)/CC2)n1	D1 antagonist -45
COCCn1c(/C=C/c2ccccc2)nc2ccccc21	D1 antagonist -34
CCCCCCOc1ccc(NC(=O)CC2C(=O)N(CC)C(=S)N2Cc2ccco2)cc1 (centres undefined)	D1 antagonist -40
Cc1csc(NC(=O)CSc2ccc(-c3ccccn3)nn2)n1	D1 antagonist -98.5
O=C(Cn1cc2c(n1)CCCC2)NCCCN1CCN(c2ccccc2F)CC1	D1 antagonist -35
O=S(=O)(c1cccc(-c2cn3ccccc3n2)c1)N1CCCCC1	D1 antagonist -46.6
Cc1cc(C)cc(NC(=O)Cn2cc3c(n2)CCCCC3)c1	D1 ag 51
COc1ccc(-n2ncc3c2ncn2nc(Cc4ccccc4)nc32)cc1	D1 antagonist -34.0
